Results published in PubChem BioAssay AID2653 (National Center for Advancing Translational Sciences (NCATS), 2010).
Records with an inconclusive call do not appear. Calls of active or inactive are those of the source. Calls come from the whole dose curve; as a rule, active = well fitted curve in the direction sought with a large enough effect; inconclusive = small, poorly fitted or top-dose-only effect, or another doubt; inactive = no such curve, though single readings can be large or run the other way.

Test: Secondary Assay for Activators of Human Pyruvate Kinase M2 isoform - Cell Titer Glo Cytotoxicity for Probe SAR
Details: HeLa viability, CellTiter-Glo ATP luminescence, 24 h; series mostly up to 58.2 µM
Experimental: NIH Chemical Genomics Center [NCGC]
Matthew G. Vander Heiden, M.D., Ph.D. [Harvard Medical School, 77 Avenue Louis Pasteur, Boston, MA 02115]
We have identified a series of activators of the M2 isoform of human pyruvate kinase. The assay described here examines the cytotoxicity of these compounds by measuring the total ATP content of Hela cells after 24 hrs of exposure to compound.
500 Hela cells/ 4ul in media (DMEM with high glucose, 10% FBS, 1x Pen Strep, 1x NEAA) were dispensed into a white solid 1536-microwell plate with a Thermo Multidrop. The plates were incubated at 37 degrees Celsius for 24 hours. The cells were then treated with compounds using the Kalypsys pin tool, delivering 23 nl of test compounds and the control doxorubicin. The plates were then incubated for an additional 24 hours at 37 degrees C after which 4 ul of Promega Cell-Titer Glo was dispensed using the Thermo Multidrop. The plates were incubated at room temperature for 10 min before reading luminescence on the Perkin Elmer ViewLux with images collected with 2x binning and a 5 sec exposure time.
For `Cc1ccc(Nc2c(-c3ccc(C)s3)nc3cccc(C)n23)cc1`, the outcome was “inactive”. In the case of `COc1cccc(N2C(=O)c3ccccc3C2=O)c1`, the outcome is reported as “inactive”. For `COc1ccccc1N1C(=O)c2ccccc2C1=O`, the outcome was “inactive”. With `Cc1ccc(NC(=O)c2ccc3c(c2)CCC(=O)N3)cc1C` the outcome was “inactive”. In the case of `COc1ccccc1NS(=O)(=O)c1ccc2c(c1)CCC(=O)N2`, the outcome is reported as “inactive”. For `Nc1cccc(S(=O)(=O)N2CCCN(S(=O)(=O)c3ccc4c(c3)OCCO4)CC2)c1`, the outcome was “inactive”. In the case of `O=C1c2ccccc2C(=O)N1c1ccc2ccccc2n1`, the outcome is reported as “inactive”. For `O=S1(=O)N=C(Oc2ccccc2)c2ccccc21`, the outcome was “inactive”. For `Cc1ccc(-c2nc3ccccn3c2Nc2ccccc2C)o1`, the outcome was “inactive”. For `Cc1ccc2nc(-c3ccc(C)o3)c(Nc3ccccc3)n2c1`, the outcome was “inactive”. For `Cc1ccccc1Nc1c(-c2ccccc2)nc2cccc(C)n12`, the outcome was “inactive”. For `COc1cc(N2C(=O)c3ccccc3C2=O)c2ncccc2c1`, the outcome was “inactive”. With `Cc1ccc(NS(=O)(=O)c2ccc3c(c2)CCC(=O)N3)cc1F` the outcome was “inactive”. With `O=C1c2ccccc2C(=O)N1Cc1ccccc1` the outcome was “inactive”. With `O=C1CCc2cc(S(=O)(=O)Nc3cccc(F)c3)ccc2N1` the outcome was “inactive”. With `Cc1ccc(NS(=O)(=O)c2ccc(F)cc2)cc1C` the outcome was “inactive”. With `O=C1c2ccccc2C(=O)N1c1cccc2cnccc12` the outcome was “inactive”. In the case of `Cc1ccc(Nc2c(-c3ccsc3)nc3cccc(C)n23)cc1`, the outcome is reported as “inactive”. For `Cc1ccc(NS(=O)(=O)c2cc3c(cc2N(C)C)NC(=O)CC3)cc1C`, the outcome was “inactive”. In the case of `Cn1c2cc(S(C)=O)sc2c2cnn(Cc3cccc(N)c3)c(=O)c21` (stereo not given), the outcome is reported as “inactive”. With `COc1cccc(OC2=NS(=O)(=O)c3ccccc32)c1` the outcome was “inactive”. In the case of `Cc1ccc(NS(=O)(=O)c2cccc(C(=O)O)c2)cc1C`, the outcome is reported as “inactive”. In the case of `O=C1CCc2cc(S(=O)(=O)Nc3ccc(-c4ccccc4)cc3)ccc2N1`, the outcome is reported as “inactive”. In the case of `O=C1CCc2cc(S(=O)(=O)Nc3cccnc3)ccc2N1`, the outcome is reported as “inactive”. For `COc1cccc(N2C(=O)c3ccccc3C2=O)n1`, the outcome was “inactive”. With `Cc1ccc(NS(=O)(=O)c2cc3c(cc2-c2ccco2)NC(=O)CO3)cc1C` the outcome was “inactive”. With `Cc1ccc(NS(=O)(=O)c2cc3c(cc2F)NC(=O)CC3)cc1C` the outcome was “inactive”. With `Cc1ccc(Nc2c(-c3ccc(C)s3)nc3ccccn23)cc1` the outcome was “inactive”. For `O=C1c2ccccc2C(=O)N1c1ccc2ncccc2c1`, the outcome was “inactive”. In the case of `Cc1ccccc1NS(=O)(=O)c1ccc2c(c1)CCC(=O)N2`, the outcome is reported as “inactive”. With `O=C1CCc2cc(S(=O)(=O)Nc3cccc(B(O)O)c3)ccc2N1` the outcome was “inactive”. In the case of `Cc1ccc(Nc2c(-c3ccsc3)nc3c(C)cccn23)cc1`, the outcome is reported as “inactive”. In the case of `O=C1c2ccccc2C(=O)N1c1cnc2ccccc2c1`, the outcome is reported as “inactive”. In the case of `O=C1CCc2cc(Cl)c(S(=O)(=O)Nc3ccc(Cl)c(Cl)c3)cc2N1`, the outcome is reported as “inactive”. For `O=S(=O)(c1ccc2c(c1)OCCO2)N1CCN(S(=O)(=O)c2c(F)cccc2F)CC1`, the outcome was “inactive”. In the case of `O=C1NS(=O)(=O)c2ccccc21`, the outcome is reported as “inactive”. For `Cc1ccc(NS(=O)(=O)c2ccc3c(ccn3C)c2)cc1C`, the outcome was “inactive”. In the case of `O=C1CCc2cc(S(=O)(=O)Nc3cccc(-c4ccccc4)c3)ccc2N1`, the outcome is reported as “inactive”. In the case of `O=C1CCc2cc([S+](=O)([O-])NC3CCOCC3)ccc2N1`, the outcome is reported as “inactive”. For `O=C1CCc2cc(S(=O)(=O)Nc3cccc(Br)c3)ccc2N1`, the outcome was “inactive”.
